# Screening data as filed in PubChem.
# Sampled rows, rich in hits. Any-hit rate of the full collection: about 5.9%.
# VP16 counter: inhibits Gal4-VP16 luciferase reporter, ROR gamma counter-screen | Drosophila S2 Gal4-VP16 UAS-luciferase, luminescence, 20 h | Potency, µM (top dose mostly 53.6 µM), inactives show at the top dose activity, negative = inhibition, most hits filed as inhibitors | 310,000 compounds, 3.5% hits;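 note: Gal4-VP16 expression switched on by copper sulfate through the metallothionein promoter; potency is the fitted concentration of half-maximal effect; nearly all actives have a fitted effect of over 50% in size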
# RORg inh: ROR gamma (mouse) transcription inhibition; Drosophila S2 Gal4-RORgamma UAS-luciferase reporter, 20 h; Potency, µM (titrated, usually from 53.6 µM), inactives show at the top dose activity change, negative = inhibition, most hits filed as inhibitors; P51450; 310,000 compounds, 5.4% hits; note: potency is the fitted concentration of half-maximal effect; nearly all actives have a fitted effect of over 60% in size
#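 Compounds are pin-transferred onto Drosophila Schneider cells expressing a copper-inducible Gal4–ROR gamma transactivation domain fusion. After 1 hr, copper sulfate is added to 700 uM final; luciferase is read 20 hr later.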
# GALK inh: inhibitors of human galactokinase; P51570; Potency, µM (doses to about 57.5 µM), for the others: top-dose activity change, negative = inhibition, usual class: inhibitors; Purified GALK, Kinase-Glo residual ATP luminescence; 270,000 compounds, 0.007% hits; AID 1868; note: potency is the fitted concentration of half-maximal effect
# Target sequence (P51570 whole entry, looked up): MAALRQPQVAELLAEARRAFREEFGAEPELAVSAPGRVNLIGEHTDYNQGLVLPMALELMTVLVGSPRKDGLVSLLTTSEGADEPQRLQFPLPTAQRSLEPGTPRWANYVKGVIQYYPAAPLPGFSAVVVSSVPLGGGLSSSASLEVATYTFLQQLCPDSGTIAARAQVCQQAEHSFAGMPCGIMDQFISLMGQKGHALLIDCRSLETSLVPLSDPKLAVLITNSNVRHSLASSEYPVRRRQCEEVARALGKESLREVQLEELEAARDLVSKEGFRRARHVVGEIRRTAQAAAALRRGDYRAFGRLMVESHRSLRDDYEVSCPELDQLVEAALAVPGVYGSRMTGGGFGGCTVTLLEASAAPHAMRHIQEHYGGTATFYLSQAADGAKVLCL
#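 Human GALK (5 nM) with 35 uM ATP and 100 uM galactose in 20 mM HEPES pH 8.0, 5 mM MgCl2, 60 mM NaCl, 1 mM DTT, 0.01% BSA. After 1 h at room temperature, leftover ATP was read by Kinase-Glo Plus luminescence.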
# rTrxR1 inhibitor: inhibitors of rat thioredoxin reductase 1; O89049; Potency, µM (titrated, usually from 114 µM), for inactives: at the highest dose activity change, negative = inhibition, most hits filed as inhibitors; 390,000 compounds, 1% hits; recombinant rTrxR1, NADPH fluorescence consumption, selenite substrate; note: potency is the fitted concentration of half-maximal effect; nearly all actives have a fitted effect of over 65% in size
#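 Rat TrxR1 (90 nM in the dispensed reagent) was pre-reduced with 400 uM NADPH for 5 min at room temperature, then incubated with compound for 15 min. After 400 uM selenite was added, NADPH fluorescence (Ex 340/Em 450 nm) was followed for 8 min.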
# Coupling enz: inhibits coupling enzyme system, counter-screen for aldolase hits. coupling enzyme system counterscreen, AmpLite Red fluorescence. activity change, negative = inhibition, % at 58.2 µM, hits read low. 290,000 compounds, 0.67% hits; in the data active = activity change below about -30%
#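 Final compound at 57.5 uM, incubated 10 min at RT with coupling enzyme reagent (glyceraldehyde-3-phosphate), then 20 min with substrate and AmpLite Red detection. Fluorescence read at 525/598 nm; tests interference with the coupling assay, not aldolase inhibition.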
# TrxR1 substrate: is turned over as a substrate by rat TrxR1. Potency, µM (doses to about 114 µM), for the others: at the highest dose activity change, negative = substrate turnover. purified TrxR1 substrate turnover, NADPH consumption readout. 390,000 compounds, 0.01% hits; note: potency is the fitted concentration of half-maximal effect; nearly all actives have a fitted effect of over 50% in size
#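 Rat TrxR1, dispensed at 90 nM, was prereduced with 400 uM NADPH (final) for 5 min at ~22 deg C, then incubated with compound 15 min before 400 uM selenite. A first-read NADPH fluorescence drop versus no-compound background flagged substrates.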
# Active calls of the source: *; ? = inconclusive; / = no result shown; [ ] = remark or other dose. Unless noted, calls come from the whole dose curve; as a rule, active = well fitted curve in the direction sought with a large enough effect; inconclusive = small, poorly fitted or top-dose-only effect, or another doubt; inactive = no such curve, though single readings can be large; an effect the other way counts as inactive or inconclusive. % is set by controls: 0 for no effect and ±100 for the full control effect.
SMILES,VP16 counter,RORg inh,GALK inh,rTrxR1 inhibitor,Coupling enz,TrxR1 substrate
CCCCNC(=O)c1ccc2nc(-c3ccco3)c(-c3ccco3)nc2c1,17.8%,-31.0%,-1.9%,2.82µM*,-39.3*,-3.0%
CCN(c1ccccc1)c1nnc(NC(=O)Nc2ccccc2F)s1,/,/,/,3.2%,/,-9.8%
Cc1ccc(Cc2nnc(SCC(=O)Nc3c(C)cccc3C)[nH]c2=O)cc1,/,/,/,-5.0%,/,-6.5%
Cc1nc(=S)c2ccccc2[nH]1,?,10µM*,0.6%,-25.3%,-2.1,-7.3%
C=CCOC(=O)C1=C(C)NC(C)=C(C(=O)OCC=C)C1c1cn(-c2ccccc2)nc1-c1ccco1,-0.9%,0.3%,/,2.0%,0.2,42.9%
Fc1ccc(NC(=S)N/N=C/c2cccc(Br)c2)c(F)c1,2.51µM*,0.708µM*,0.0%,18.6%,2.9,0.6%
COc1ccc2no[n+]([O-])c2c1,7.08µM*,6.31µM*,5.9%,/,-5.5,/
CC(=O)Nc1sc(/C(C#N)=C/c2ccc(Cl)c(Cl)c2)nc1-c1ccc(C)cc1,-10.1%,-1.6%,2.1%,-2.7%,-44.1*,-4.3%
O=C(CCc1ccccc1)NNC(=O)c1ccc(Cl)cc1,-1.8%,-31.3%,-2.5%,5.2%[57.1 µM],6.0,-7.6%
CCOP(=O)(OCC)C(C#N)=C1SCN(c2ccc(Cl)cc2)CS1,?,14.1µM*,0.0%,12.6µM*,1.1,-7.9%
CCN(C(=O)COC(=O)/C=C/c1ccco1)c1c(N)n(Cc2ccccc2)c(=O)[nH]c1=O,/,/,/,50.1µM*,/,-2.0%
Oc1ccccc1/C=N/Nc1nccnc1Cl,?,12.6µM*,0.3%,-17.9%,1.0,-8.6%
c1cncc(CSc2nnc(-c3cccnc3)n2Cc2ccco2)c1,0.5%,4.9%,0.8%,/,-0.3,/
FC(F)(F)c1ccc(/C=N/n2c(C3CCCCC3)n[nH]c2=S)cc1,10µM*,-38.5%,-5.6%,-5.3%,-3.2,-9.1%
COC(=O)/C=C1\N/C(=N\c2nc(C)cc(C)n2)N(c2ccc(Cl)cc2)C1=O,6.2%,-41.2%,-0.1%,-6.5%[57.1 µM],8.5,-4.4%[57.1 µM]
O=C(NC(=S)Nc1ccc(Oc2ccc(Cl)cc2)cc1)c1ccccc1,7.94µM*,3.55µM*,-3.3%,-33.1%,-1.6,-12.0%
CC(C)(C)c1ccc(-n2nc(C#N)c(Cl)cc2=O)cc1,7.08µM*,7.08µM*,-10.8%,15.8µM*,-0.5,4.2%[57.1 µM]
O=C(N/N=C/C1CC2C=CC1C2)c1ccccc1O (stereo not drawn),?,4.47µM*,5.4%,-14.8%,0.3,-6.1%
CCOC(=O)N1CCc2c(sc3c2c(=O)n(-c2ccc(F)cc2)c(=O)n3CC(=O)c2ccccc2)C1,/,/,/,6.3%,/,-1.7%
CC(C)(C)c1cc(C(=O)NN)n(Cc2ccc(F)cc2)n1,-11.1%,11.2µM*,-0.8%,9.0%,4.4,0.2%
Cc1ccc(NC(=S)NCc2ccc3c(c2)cc(C)n3C)c(C)c1,12.6µM*,1µM*,0.5%,1.1%,-1.2,-6.0%
c1ccc(-c2nc(CSc3n[nH]c(-c4cccs4)n3)cs2)cc1,4.7%,31.6µM*,3.6%,-4.9%,-1.4,-12.6%
COc1ccc(S(=O)(=O)N2CCC(C(=O)NCCC(=O)NCc3ccccc3OC)CC2)cc1,-4.8%,9.4%,-2.9%,-16.0%,/,-4.7%
CN(C)c1cc(N/N=C\c2ccccc2)nc(N(C)C)n1,1.9%,-18.2%,0.3%,7.7%,-39.1*,-10.3%
COc1cccc(Oc2ccc(C(F)(F)F)cc2NC(=O)CCc2nc3ccccc3c(=O)[nH]2)c1,29.6%,27.7%,-8.4%,-14.9%,/,-13.8%
SMILES,VP16 counter,RORg inh,GALK inh,rTrxR1 inhibitor,Coupling enz,TrxR1 substrate
CC(C)S(=O)(=O)c1oc(-c2ccc(F)cc2)nc1S(=O)(=O)c1ccccc1,/,/,/,0.316µM*,/,11.1%
CCn1c(SCc2ccc(Cl)cc2)nc2nc3c(cc2c1=O)CCCC3,?,12.6µM*,-1.6%,2.9%,4.4,-3.9%
COc1cc(NC(=S)Nc2ccc(S(=O)(=O)N3CCOCC3)cc2)cc(OC)c1OC,-4.9%,3.2%,-1.6%,14.1µM*,1.1,9.7%
CC(C)[C@H](NC(=O)c1ccc(Cl)cc1Cl)C(=O)NNC(=O)c1ccco1,/,/,/,-7.0%,/,5.4%
CCc1ccc(CN(C)C(=O)c2cc(COc3cccc4cnccc34)on2)cc1,?,-10.2%,4.7%,37.3%,-0.7,5.4%
CCCCCCC1CC(=O)NC(=S)N1 (stereo not drawn),?,8.91µM*,-1.2%,14.0%,-0.7,2.1%
CN(CCc1ccccn1)C(=O)CCC1CCCN(C(=O)CCOc2ccccc2)C1 (stereo not drawn),24.0%,3.2%,-1.9%,39.7%,-0.2,9.1%
Cc1ccc(C(=O)CCS(=O)(=O)c2ccc(Br)cc2)cc1,?,-142.7%,-1.9%,0.501µM*,-0.6,13.9%
CC1CN(S(=O)(=O)c2ccc(C(=O)Nc3nnc(-c4ccc5c(c4)CCCC5)o3)cc2)CC(C)O1 (stereo not drawn),0.891µM*,0.112µM*,2.8%,39.8%,7.7,12.1%
CCc1ccc(CSc2nccn2-c2ccccc2)cc1,-27.8%,8.91µM*,-2.4%,3.8%,0.1,6.4%[57.1 µM]
Cc1ccc2nc(NC(=O)CSc3nc4c(c(=O)n3C)SC(C)C4)sc2c1 (stereo not drawn),-9.7%,10.9%,-2.6%,24.6%[57.1 µM],-3.7,-9.1%
OC(COCC1COc2ccccc2O1)CN1CCN(c2ccccc2)CC1 (stereo not drawn),0.7%,11.7%,-1.5%,4.4%[57.1 µM],1.8,-6.9%
C/C(=N\Nc1ccc(Cl)c(C(=O)O)c1)c1ccc(Br)s1,3.4%,0.7%,-11.9%,6.2%,-1.3,-9.8%
COc1ccc(C(=O)N2CCN(c3ncnc4c(-c5ccccc5)nsc34)CC2)cc1,1.9%,-3.7%,-2.6%,18.4%[57.1 µM],-0.1,-6.7%[57.1 µM]
COc1cc(C(=O)O/N=C2/C=CC(=O)C(C)=C2C)cc(OC)c1OC,4.47µM*,3.55µM*,-2.4%,?,-18.8,7.9%[57.1 µM]
Cc1ccc(C(=O)Oc2ccc(Cl)c3cccnc23)cc1[N+](=O)[O-],3.55µM*,1.58µM*,-2.7%,-4.5%,/,-13.0%
C[C@H](C[C@H](O)[C@H]1OC1(C)C)C1=C2C[C@H](O)C3[C@@]4(C)CCC(=O)C(C)(C)C4CC[C@]3(C)[C@@]2(C)CC1 (stereo partly drawn),/,/,/,-13.3%,/,-9.7%
O=C(Cc1ccccc1)N/N=C/c1ccc([N+](=O)[O-])s1,?,?,0.0%,?,-3.2,-9.0%
CCCS(=O)(=O)c1nc(C)cc(C)c1S(C)(=O)=O,-12.5%,-12.4%,6.2%,6.8%[57.1 µM],7.1,0.8%[57.1 µM]
Cc1noc(C)c1NC(=O)N(C)C[C@H]1Oc2c(NC(=O)C3CC3)cccc2C(=O)N([C@H](C)CO)C[C@@H]1C,/,/,/,-5.0%[57.1 µM],/,4.3%[57.1 µM]
O=C(Cc1ccccc1)N/N=C/c1cc(Br)cs1,-26.7%,0.3%,-3.1%,6.2%[57.1 µM],-2.5,-2.5%[57.1 µM]
Cc1ccc(C(=O)N/N=C/c2cccc(OC(=O)/C=C/c3ccco3)c2)cn1,19.7%,-26.2%,0.1%,15.3%[57.1 µM],0.3,3.1%[57.1 µM]
Cc1ccc(/C=C/C(=O)NC2CCCCCCC2)o1,12.6µM*,-91.9%,-0.2%,?,-6.8,-1.7%
COc1ccc(S(=O)(=O)c2ccc(O)cc2)cc1,-1.8%,-0.2%,2.5%,10.8%,7.2,6.3%
